PubChem BioAssay AID1159580 (chemical genetic matrix, 2015)
In all, about 5,500 compounds went through this assay and about 2,000 (36%) were called active. Another 18% or so got no clear call; they are omitted. No stated cut-off is given here; in the data, active means normalized growth mostly below about 0.91 (no sharp cut-off); inconclusive means no clear call, values can overlap the other calls; inactive means mostly above about 0.92. The list shows a part of the results.

Assay: chemical genetic growth profiling, strain panel (AID 1159580);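 further: tested at 20 µM; growth read once vehicle control cultures reached saturation at 30 °C; 1 = growth at the plate median or of vehicle wells; lower values mean less growth of the strain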
Conditions: growth OD

Measured: normalized growth

COC[C@]12CN(C=O)C3[C@@H]4[C@H](OC)C1[C@]3(C1CC3(O)C(OC)C(O)C4(OC(C)=O)C1C3OC(=O)c1ccccc1)[C@@H](OC)C[C@H]2O (stereo not given in full)
inactive: S. cerevisiae deletion strains, locus YJR066W, strain TOR1, hits give low values 0.991 | S. cerevisiae deletion strains, locus YJR075W, strain HOC1, hits give low values 1.02 | S. cerevisiae deletion strains, locus YKL009W, strain mrt4, hits give low values 0.991 | S. cerevisiae deletion strains, locus YKL068W, hits give low values 1 | S. cerevisiae deletion strains, locus YKL085W, strain MDH1 (second series), hits give low values 1.01 | S. cerevisiae deletion strains, locus YKL085W, strain MDH1, hits give low values 1.01 | S. cerevisiae deletion strains, locus YKL160W, strain elf1, hits give low values 1.01 | S. cerevisiae deletion strains, locus YKR001C, strain vps1, hits give low values 1.02 | S. cerevisiae deletion strains, locus YKR026C, strain gcn3, hits give low values 1.02 | S. cerevisiae deletion strains, locus YKR091W, strain srl3, hits give low values 1.01 | S. cerevisiae deletion strains, locus YLL001W, strain dnm1, hits give low values 1.01 | S. cerevisiae deletion strains, locus YLL026W, hits give low values 1.01 | S. cerevisiae deletion strains, locus YLL041C, strain sdh2, hits give low values 1.01 | S. cerevisiae deletion strains, locus YLR027C, strain aat2, hits give low values 1 | S. cerevisiae deletion strains, locus YLR039C, strain RIC1, hits give low values 1.06 | S. cerevisiae deletion strains, locus YLR058C, strain SHM2, hits give low values 1.02 | S. cerevisiae deletion strains, locus YLR102C, strain apc9, hits give low values 1.01 | S. cerevisiae deletion strains, locus YLR113W, strain HOG1, hits give low values 0.972 | S. cerevisiae deletion strains, locus YLR221C, strain rsa3, hits give low values 1.01 | S. cerevisiae deletion strains, locus YLR258W, strain gsy2, hits give low values 1.02 | S. cerevisiae deletion strains, locus YLR262C, strain YPT6 (second series), hits give low values 0.995 | S. cerevisiae deletion strains, locus YLR262C, strain YPT6, hits give low values 1.04 | S. cerevisiae deletion strains, locus YLR268W, strain sec22, hits give low values 0.992 | S. cerevisiae deletion strains, locus YLR320W, strain mms22, hits give low values 1.03 | S. cerevisiae deletion strains, locus YLR342W, strain FKS1 (second series), hits give low values 1.01 | S. cerevisiae deletion strains, locus YLR342W, strain FKS1, hits give low values 1.03 | S. cerevisiae deletion strains, locus YLR357W, strain rsc2, hits give low values 1.01 | S. cerevisiae deletion strains, locus YLR370C, strain arc18, hits give low values 1.01 | S. cerevisiae deletion strains, locus YLR371W, strain rom2, hits give low values 0.995 | S. cerevisiae deletion strains, locus YLR384C, strain iki3, hits give low values 1.01 | S. cerevisiae deletion strains, locus YLR418C, strain cdc73, hits give low values 1.05 | S. cerevisiae deletion strains, locus YML016C, strain PPZ1, hits give low values 0.999 | S. cerevisiae deletion strains, locus YML032C, strain rad52, hits give low values 0.995 | S. cerevisiae deletion strains, locus YML120C, strain ndi1, hits give low values 1.01 | S. cerevisiae deletion strains, locus YML124C, strain tub3, hits give low values 1.01 | S. cerevisiae deletion strains, locus YMR058W, strain fet3, hits give low values 1.01 | S. cerevisiae deletion strains, locus YMR078C, strain ctf18, hits give low values 1.01 | S. cerevisiae deletion strains, locus YMR125W, strain sto1, hits give low values 1.01 | S. cerevisiae deletion strains, locus YMR129W, hits give low values 1.01 | S. cerevisiae deletion strains, locus YMR205C, strain PFK2, hits give low values 1.01 | S. cerevisiae deletion strains, locus YMR223W, strain ubp8, hits give low values 1.01 | S. cerevisiae deletion strains, locus YMR231W, strain pep5, hits give low values 1 | S. cerevisiae deletion strains, locus YMR307W, strain GAS1, hits give low values 1.02 | S. cerevisiae deletion strains, locus YNL067W, strain RPL9B, hits give low values 1.03 | S. cerevisiae deletion strains, locus YNL071W, strain lat1, hits give low values 1 | S. cerevisiae deletion strains, locus YNL183C, strain NPR1, hits give low values 0.987 | S. cerevisiae deletion strains, locus YNL209W, strain ssb2, hits give low values 1 | S. cerevisiae deletion strains, locus YNL233W, strain BNI4, hits give low values 1.01 | S. cerevisiae deletion strains, locus YNL248C, strain rpa49, hits give low values 1.02 | S. cerevisiae deletion strains, locus YNL250W, strain rad50, hits give low values 1.04 | S. cerevisiae deletion strains, locus YNL271C, strain bni1, hits give low values 1.02 | S. cerevisiae deletion strains, locus YNL298W, strain CLA4, hits give low values 1.02 | S. cerevisiae deletion strains, locus YNL307C, strain MCK1, hits give low values 1.01 | S. cerevisiae deletion strains, locus YNL322C, strain KRE1 (second series), hits give low values 1.02 | S. cerevisiae deletion strains, locus YNR049C, strain mso1, hits give low values 1.01 | S. cerevisiae deletion strains, locus YNR052C, strain pop2, hits give low values 1.01 | S. cerevisiae deletion strains, locus YOL006C, strain TOP1, hits give low values 1.03 | S. cerevisiae deletion strains, locus YOL012C, strain htz1 0.737 | S. cerevisiae deletion strains, locus YOL147C, strain pex11, hits give low values 1 | S. cerevisiae deletion strains, locus YOR001W, strain rrp6, hits give low values 1.02 | S. cerevisiae deletion strains, locus YOR061W, strain CKA2, hits give low values 1.01 | S. cerevisiae deletion strains, locus YOR069W, strain VPS5, hits give low values 1.01 | S. cerevisiae deletion strains, locus YOR070C, strain gyp1, hits give low values 1 | S. cerevisiae deletion strains, locus YOR080W, strain dia2, hits give low values 1.01 | S. cerevisiae deletion strains, locus YOR083W, strain WHI5, hits give low values 1.01 | S. cerevisiae deletion strains, locus YOR106W, strain vam3, hits give low values 1 | S. cerevisiae deletion strains, locus YOR136W, strain idh2, hits give low values 1.01 | S. cerevisiae deletion strains, locus YOR144C, strain elg1, hits give low values 1.01 | S. cerevisiae deletion strains, locus YOR184W, strain ser1, hits give low values 1.01 | S. cerevisiae deletion strains, locus YOR231W, strain MKK1, hits give low values 1.01 | S. cerevisiae deletion strains, locus YOR265W, strain rbl2, hits give low values 1 | S. cerevisiae deletion strains, locus YOR270C, strain vph1, hits give low values 1.03 | S. cerevisiae deletion strains, locus YOR290C, strain snf2, hits give low values 1.02 | S. cerevisiae deletion strains, locus YOR316C, strain cot1, hits give low values 1.01 | S. cerevisiae deletion strains, locus YPL051W, strain arl3, hits give low values 1.01 | S. cerevisiae deletion strains, locus YPL078C, strain atp4, hits give low values 1.01 | S. cerevisiae deletion strains, locus YPL106C, strain sse1, hits give low values 0.999 | S. cerevisiae deletion strains, locus YPL240C, strain hsp82, hits give low values 1.01 | S. cerevisiae deletion strains, locus YPL256C, strain CLN2, hits give low values 1.08 | S. cerevisiae deletion strains, locus YPR119W, strain clb2, hits give low values 1 | S. cerevisiae deletion strains, locus YPR141C, strain kar3, hits give low values 0.998 | S. cerevisiae deletion strains, locus YPR163C, strain tif3, hits give low values 1.01 | S. cerevisiae deletion strains, locus YPR167C, strain met16, hits give low values 1.01 | S. cerevisiae deletion strains, strain wtn01, hits give low values 0.99 | S. cerevisiae strains, strain wild type, hits give low values 1.02
